Our source for the binding signal values is paper PMC7819943, “Rice protein-binding microarrays: a tool to detect cis-acting elements near promoter regions in rice”.

The full ranking holds about 68,000 sequences; the median of “fluorescence intensity (a.u.)” is about 9,100, and the highest 2% start at about 16,000. For the sample, the highest values were picked, then their nearest neighbours and some sequences at random.

Chain of OsWRKY34 (Q0JBA9 entry or part of it): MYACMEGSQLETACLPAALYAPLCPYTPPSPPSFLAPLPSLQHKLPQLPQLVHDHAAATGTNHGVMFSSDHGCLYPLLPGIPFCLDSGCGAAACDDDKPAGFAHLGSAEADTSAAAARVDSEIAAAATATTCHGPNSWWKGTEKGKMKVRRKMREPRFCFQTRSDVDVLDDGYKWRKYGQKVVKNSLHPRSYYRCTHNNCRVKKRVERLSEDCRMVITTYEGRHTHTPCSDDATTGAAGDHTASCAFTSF

In the assay the target is OsWRKY34 (Oryza sativa, UniProt Q0JBA9 1-250). The experiment in a line: protein-binding microarray (RPBM); PBS, 2% BSA, 51.3 ng/ul salmon testes DNA, 50 uM zinc acetate, 200 nM TF, 25 C, 1 h; high values mean tight binding. The note with it: protein: recombinant; tags: N-terminal polyhistidine and DsRed monomer fusion (pET32a); label: CyDye5-dUTP incorporated in the synthesized complementary strand; 3' TTTTT single-stranded linker to array surface; dsDNA, one strand shown. Put shortly:
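A custom Agilent array was converted to double-stranded form by primer extension with Cy5-dUTP and blocked with 2% BSA. Protein at 200 nM in PBS with 2% BSA, salmon testes DNA and 50 µM zinc acetate was applied for 1 h at 25 °C, followed by washing. The proteins were polyhistidine–DsRed N-terminal fusions of transcription factors, expressed in E. coli BL21-CodonPlus and Ni–NTA-purified. The binding signal is per-feature fluorescence intensity (arbitrary units) from an Axon 4000B scanner.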
On to “TTTTCTTCTTTCTTTCTCTCTGTCTTGTTCAATTTTTTCTCGGAGTCACCTAGTGCAG”, for which the binding signal was 11800 fluorescence intensity (a.u.).
Turning to “AGAACGAACAGTCAAACATATGCTAAAAAGTCAACGGTGTCGGAGTCACCTAGTGCAG”, the binding signal was 10200 fluorescence intensity (a.u.).
For the sequence “TCTTTCTTCCATTGCACCTAGCTTTCATCTTCTTCTCTTCCGGAGTCACCTAGTGCAG”, the binding signal is 14200 fluorescence intensity (a.u.).
As for “GCACATGTTTGACCATTCATCTTATAAGAAAAAACTTTTGCGGAGTCACCTAGTGCAG”, the binding signal was 8090 fluorescence intensity (a.u.).
As for “CTCGACCACACATATATGTTCGATACATTCCATATCTTCCCGGAGTCACCTAGTGCAG”, the binding signal was 10700 fluorescence intensity (a.u.).
Turning to “GTGGGTTCTTTGTGGGGTCTCTTATAGTTTTCACTGCCAGCGGAGTCACCTAGTGCAG”, the binding signal was 20500 fluorescence intensity (a.u.).
In the case of “TTCCTTTTGTCCTCCATGCTCTCTGTATGTCGGTATTTTACGGAGTCACCTAGTGCAG”, the binding signal was 10500 fluorescence intensity (a.u.).
For “ACACAGGCAGCAGTAGCACCTCGATCCATCTACCATTTTACGGAGTCACCTAGTGCAG”, the binding signal was 10200 fluorescence intensity (a.u.).
Turning to “GCTTTTGGCTGTGGTGGGTGCTTGTGGGTGGAGAGAGAGACGGAGTCACCTAGTGCAG”, the binding signal was 19300 fluorescence intensity (a.u.).
As for “TTGGTTGGTTGGTTTGGTGGGCGGCGGTGCCGGAGGAAGACGGAGTCACCTAGTGCAG”, the binding signal was 21900 fluorescence intensity (a.u.).
With “TACCCACACACACACAAGAACACGCGCCACATTTGTCATTCGGAGTCACCTAGTGCAG”, the binding signal was 10900 fluorescence intensity (a.u.).
“AATTTGTGTGTAATTTTTTAGGATTTGTGATGTATTTGATCGGAGTCACCTAGTGCAG”: the binding signal was 9210 fluorescence intensity (a.u.).
For “CGTTTTATTTTTGGTTGTTTTTCTGTTTGGGTTTTGATTTCGGAGTCACCTAGTGCAG”, the binding signal is 11300 fluorescence intensity (a.u.).
With “CAAGGCCCGCCCATCCGTCTCCTCACACTCTGGCACACCTCGGAGTCACCTAGTGCAG”, the binding signal was 8580 fluorescence intensity (a.u.).
Turning to “ACTTTGATCATAAAATGAGTTACTCTTACTTTCTTTTATTCGGAGTCACCTAGTGCAG”, the binding signal was 8920 fluorescence intensity (a.u.).
On to “GCATCGTGGGGTGTGGGTGGCGGTTTTGGAGGGGAGAGGTCGGAGTCACCTAGTGCAG”, for which the binding signal is 23200 fluorescence intensity (a.u.).
Consider “GAAATGTGGGAGGGGTTTTCTTACAAATGTTATATAGACACGGAGTCACCTAGTGCAG”, for which the binding signal is 13900 fluorescence intensity (a.u.).
In the case of “AATACATTTTACCTCGATTGTTATTAGCATATTTTTTTTGCGGAGTCACCTAGTGCAG”, the binding signal is 8890 fluorescence intensity (a.u.).
The figure for “GAGGAAATGCCTGGGAGGAGGAGGAGGGACTCGGGGCGGGCGGAGTCACCTAGTGCAG” is 13300 fluorescence intensity (a.u.); for “GTTTCCATAGCATTACACTTTTGTAACTATTATTGTTTTGCGGAGTCACCTAGTGCAG” it is 9760 fluorescence intensity (a.u.).
The figure for “TCGCCGGCGGAGGAGTTGGTGTGGAGAGGGCGGGGAGATGCGGAGTCACCTAGTGCAG” is 9560 fluorescence intensity (a.u.); for “ATACACACTTCAGTCACTCGGTAGGCCACTCCGTACGGCACGGAGTCACCTAGTGCAG” it is 8510 fluorescence intensity (a.u.); for “CAATGTATTCAGGTACGCCGATTATTTGGTTGGTAGTAGTCGGAGTCACCTAGTGCAG” it is 11500 fluorescence intensity (a.u.).
With “CAGCCGCCCTACGTCAGCCAAGTCCAACGACAACGCCCAACGGAGTCACCTAGTGCAG” the figure was 8200 fluorescence intensity (a.u.); with “ACGACCCTCTACATGTTGCTGCTGGCAGCCGCTCCCTCTCCGGAGTCACCTAGTGCAG”, 8660 fluorescence intensity (a.u.).
For the sequence “TGGAAGTCTGGAAGGCGCTGTACCTTCGTCTCGCCCGTCACGGAGTCACCTAGTGCAG”, the binding signal was 8650 fluorescence intensity (a.u.).
As for “TGGGGTTGAGGGAGGGTGCCGCGGGTGGCTGGCGGAGGACCGGAGTCACCTAGTGCAG”, the binding signal was 10600 fluorescence intensity (a.u.).
With “TATTAAATCATTTAATTTTAGCTATTGTTTTTTATTTATTCGGAGTCACCTAGTGCAG”, the binding signal was 9250 fluorescence intensity (a.u.).
Consider “GCCGTTGACTTTTTATCCAACGTTTGATCATTCGTCTTATCGGAGTCACCTAGTGCAG”, for which the binding signal is 40800 fluorescence intensity (a.u.).
As to “ATTGTCTTGGCTGCTGTCTTTATAGTATTCACTCATCTGCCGGAGTCACCTAGTGCAG”, the binding signal was 18500 fluorescence intensity (a.u.).
As to “CCTCACCCTATGCTCCTGTGTTTTGTAGTCTTTCGTAACACGGAGTCACCTAGTGCAG”, the binding signal is 8220 fluorescence intensity (a.u.).
The figure for “TGCACAAAGGTTATGCGATATCGACGGTATATTTCCACAACGGAGTCACCTAGTGCAG” is 9520 fluorescence intensity (a.u.); for “CTCTCGCCCTTCGCGCTGACCTCCTCACAGCTGCTCTCGCCGGAGTCACCTAGTGCAG” it is 8440 fluorescence intensity (a.u.); for “TATTTCTCTCGCCACAATCTCTGGCGGCGCCACAATCTTACGGAGTCACCTAGTGCAG” it is 8850 fluorescence intensity (a.u.).
The figure for “GATGTCTCTCTTTTTTTTTTTGGTTTGGGTTGTCACTTTTCGGAGTCACCTAGTGCAG” is 9400 fluorescence intensity (a.u.); for “TTCTCTCCCTCCCGGCCGCCGCCCCGCCCCGCCCATCTTGCGGAGTCACCTAGTGCAG” it is 9110 fluorescence intensity (a.u.).
On to “ATCCGTGTATTATAGCGTTTCGTAGTAGTATTTTTATGTCCGGAGTCACCTAGTGCAG”, for which the binding signal was 9280 fluorescence intensity (a.u.).
For “ACGAACGGTCAAACATGTGCTAAAAAGTCAACGGTGTCAACGGAGTCACCTAGTGCAG”, the binding signal was 15900 fluorescence intensity (a.u.).
As to “TTTTCTTTCTTTTTCTTTTTTTTTATCGTTTTGTTCTTCTCGGAGTCACCTAGTGCAG”, the binding signal is 10500 fluorescence intensity (a.u.).
“GACACTGCCACCTCACTCTCCACTCCACTATATATACCCTCGGAGTCACCTAGTGCAG”: the binding signal is 12100 fluorescence intensity (a.u.).
Regarding “ACCGTGTTGCTGCCTGGTGCTCGCTTTGTTCGTAGGCCTTCGGAGTCACCTAGTGCAG”, the binding signal was 8520 fluorescence intensity (a.u.).
Regarding “CGGGGCGGCTGGCTTGACGCGTCATCTTCCCCGCGAAAATCGGAGTCACCTAGTGCAG”, the binding signal was 14000 fluorescence intensity (a.u.).
